Screens deposited in PubChem BioAssay by Fisher Drug Discovery Resource Center.
mcGAS RapidFire – mouse cGAS inhibition by mass spec | inhibition, % at 12.5 µM | hit rate 0.18% among 130,000 | recombinant mouse cGAS, cGAMP by RapidFire MS | Q8C6L5;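 active means inhibition of cGAS enzyme activity at or above 60%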;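 further: enzyme stimulated by 45 bp dsDNA with ATP and GTP substrates; cGAMP share of summed cGAMP plus half ATP and half GTP signals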
Target sequence (Q8C6L5 whole entry, looked up): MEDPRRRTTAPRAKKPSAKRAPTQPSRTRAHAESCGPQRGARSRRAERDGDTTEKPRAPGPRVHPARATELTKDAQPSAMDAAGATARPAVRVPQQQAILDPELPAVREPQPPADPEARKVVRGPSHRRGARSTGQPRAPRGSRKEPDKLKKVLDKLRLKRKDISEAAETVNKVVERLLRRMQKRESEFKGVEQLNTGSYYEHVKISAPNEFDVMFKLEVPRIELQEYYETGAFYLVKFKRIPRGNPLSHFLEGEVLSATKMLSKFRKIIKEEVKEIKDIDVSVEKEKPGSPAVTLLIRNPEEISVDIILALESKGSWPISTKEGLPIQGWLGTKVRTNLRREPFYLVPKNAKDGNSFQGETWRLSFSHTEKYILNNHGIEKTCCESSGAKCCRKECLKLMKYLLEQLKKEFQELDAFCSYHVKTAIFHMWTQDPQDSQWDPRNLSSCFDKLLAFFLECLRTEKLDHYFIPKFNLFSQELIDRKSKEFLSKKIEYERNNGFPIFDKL
Starred values were filed as active, the others as inactive; ! = a repeat was not active. Shown is part of a subset that was picked to be rich in hits.

SMILES	mcGAS RapidFire
CC(=O)c1cc(-c2ccccc2)n(CC(=O)O)c1C	-17.6
CN1C[N+]([O-])=C(c2ccccc2)C1(C)C	-9.0
CC1(C)Cc2c(cnn2-c2ccc([N+](=O)[O-])cc2)-c2[nH]c3ccccc3c21	76.3*
Cc1cc2ccccc2n1CCC(=O)NCCS(C)(=O)=O	1.6
O=C(O)C1=CC(=C(c2ccc(O)c(C(=O)O)c2)c2ccc(O)c(C(=O)O)c2)C=CC1=O	95.4*
Cc1ccc([N+](=O)[O-])cc1N=Cc1nc(-c2ccccc2F)oc1O	80.8*
Cc1ccc(F)c(CN(C)Cc2cnn(C)c2C)c1F	0.8
CSc1c(C#N)c(SCC(=O)c2cc3ccccc3oc2=O)[nH]c(=O)c1C#N	94.3*
CC[n+]1c2ccccc2cc2ccccc21	-0.7
O=c1c(-c2ccc(O)cc2)coc2cc(O)ccc12	-4.2
CC(Cc1ccncc1)OC(=O)Cc1csc(C(C)(C)C)n1 (configuration not stated)	-21.4
C/C(=N\N1CCN(C)CC1)c1c(C(F)(F)F)[nH]n(-c2nc3ccccc3s2)c1=O	-2.3
CCOCCOC(=O)C1=C(C)N(C)C(=O)NC1c1cccc([N+](=O)[O-])c1 (configuration not stated)	-6.9
COc1ccc(-c2cnnc(NCCSc3nccn3C)n2)c(OC)c1	-2.5
CCS(=O)(=O)Oc1ccc(CNCCOC)cc1	-7.3
Brc1ccc(C(NCc2ccon2)c2ccccc2)cc1 (configuration not stated)	-9.6
CN(Cc1cc2n(n1)CCNC2)Cc1nc2ccc(F)cc2[nH]1	9.3
Cc1ccc2nc(CNC(C)c3cccc(C(F)(F)F)c3)cc(=O)n2c1 (configuration not stated)	-21.9
CC(C)Cc1cc(-c2nn3c(-c4cccnc4)nnc3s2)n[nH]1	-5.1
COc1ccccc1CCNC(=O)CN1C[C@H]2C[C@H](O)[C@H](O)C[C@H]2C1	-15.6
N=C1C(c2nc3ccccc3[nH]2)C(=O)CN1NC(=O)c1n[nH]c(=O)c2ccccc12 (configuration not stated)	-3.6
O=C(CN1c2cccc3cccc(c23)S1(=O)=O)c1c[nH]c2ccccc12	87.5*
CCCCn1c(CN2CCC(C(O)c3ccccn3)CC2)cnc1S(=O)(=O)CC (configuration not stated)	6.7
CC(=O)OC[C@H]1O[C@@H](Oc2cc(OC(C)=O)c3c(=O)cc(-c4ccc(OC(C)=O)cc4)oc3c2)[C@H](OC(C)=O)[C@@H](OC(C)=O)[C@@H]1OC(C)=O	-4.0
CC1(C)Oc2ccc(NS(=O)(=O)c3ccc(S(=O)(=O)NC4CC4)cc3)cc2O1	1.4
SMILES	mcGAS RapidFire
Cc1ccnc(N2CCC(Cc3cccc(C(N)=O)c3)C2)n1 (configuration not stated)	0.0
Cc1cc(=O)oc2cc(NS(=O)(=O)c3ccc4[nH]c(=O)sc4c3)ccc12	10.0
COC(=O)c1c(N)sc2c1CCC2	-6.7
NC(=O)COc1ccc(C(=O)NNC(=O)CN2c3cccc4cccc(c34)S2(=O)=O)cc1	-1.8
N=C1/C(=C/c2cccs2)C(=O)N=C2SC(c3ccccc3)=NN12	44.6
O=c1c(O)c(-c2ccccc2)[nH]c2ccccc12	-10.2
COc1ccc(CN(C)Cc2nnc(C(C)C)o2)cc1OC(F)F	81.3*
CC(C)Cn1nccc1NC(=O)c1ccc2c(c1)OCO2	6.5
COCCNc1ncc2c(n1)c(=O)c(C#N)c1[nH]c3ccc(Br)cc3c(=O)n12	24.7
Cn1c(=O)c2[nH]c(/C=N\NC(N)=S)nc2n(C)c1=O	16.0
S=c1[nH]nc2c3ccccc3ncn12	86.9*
CCOC(=O)CCC(=O)OC1C(OC2C(C)C(OC3CC(C)(OC)C(O)C(C)O3)C(C)C(=O)OC(CC)C(C)(O)C(O)C(C)C(=O)C(C)CC2(C)O)OC(C)CC1N(C)C (configuration not stated)	98.6*
CCc1nn2c(C)c(C(=O)OC)nnc2c1-c1ccc(Cl)cc1	-10.3
COC(=O)C1CCCCN1Cc1nc(-c2cc3c(cc2Cl)OCO3)oc1C (configuration not stated)	-8.4
O=C(NCC1COc2ccccc2O1)c1coc(=O)c2ccccc12 (configuration not stated)	9.1
CCOC(=O)C1(C)CCN1C(=O)c1cccc(C)c1C (configuration not stated)	-2.8
CC(=O)Nc1ccc(CNC(=O)c2c(C)nn(C)c2C)cc1	-0.9
Nc1nc2ncc(CNc3ccc(C(=O)N[C@@H](CCC(=O)O)C(=O)O)cc3)nc2c(=O)[nH]1	82.2*!
CC(C)C(=O)Nc1ccc(SCCN2CCCCC2)nn1	4.8
Cc1cc(CN2CCc3ccccc3C3(CCC(NC4CCN(C)C4)CC3)C2)no1 (configuration not stated)	-2.2
CN(C)CC1(O)CCN(C(=O)c2ccc(CO)o2)C1 (configuration not stated)	-16.3
CCOc1ccc(CN(C)CC(=O)NC(=O)c2ccc(C(C)(C)C)cc2)cc1	-13.5
O=C(COc1ccc(Cl)c2ccccc12)NCC(F)(F)F	-6.7
FC(F)Oc1ccc(Br)cc1C=C1CCC=C1N1CCOCC1	-8.5
CCC(=O)O[C@H]1[C@H](O[C@@H]2[C@@H](C)[C@H](O[C@H]3C[C@@](C)(OC)[C@@H](O)[C@H](C)O3)[C@@H](C)C(=O)O[C@H](CC)[C@@](C)(O)[C@H](O)[C@@H](C)C(=O)[C@H](C)C[C@@]2(C)O)O[C@H](C)C[C@@H]1N(C)C	-0.2
SMILES	mcGAS RapidFire
OC[C@@H]1CCCN1Cc1csc(-c2ccc(Br)cc2)n1	4.1
CCCOC1CCCN(c2cc(CCN)nc(C)n2)C1 (configuration not stated)	97.3*
CCSc1nnc2c3ccccc3n(C)c2n1	-7.9
O=C(OC[C@H]1O[C@H](OC(=O)c2cc(O)c(O)c(OC(=O)c3cc(O)c(O)c(O)c3)c2)[C@H](OC(=O)c2cc(O)c(O)c(OC(=O)c3cc(O)c(O)c(O)c3)c2)[C@@H](OC(=O)c2cc(O)c(O)c(OC(=O)c3cc(O)c(O)c(O)c3)c2)[C@@H]1OC(=O)c1cc(O)c(O)c(OC(=O)c2cc(O)c(O)c(O)c2)c1)c1cc(O)c(O)c(OC(=O)c2cc(O)c(O)c(O)c2)c1	95.9*
O=C1/C(=C/c2cccnc2)COc2c(F)cccc21	72.7*
CN1CCN(C(=O)c2coc(COc3cccc(C(F)(F)F)c3)n2)CC1=O	-10.7
Cc1ccc(-c2cnnc(NCCC(c3ccccc3)c3ccco3)n2)o1 (configuration not stated)	-4.7
Cc1cccc(NC(=O)c2ccc(S(=O)(=O)Nc3cccc(C(F)(F)F)c3)o2)n1	-2.7
CCc1cccc(NC(=O)CCC(=O)N(C)Cc2nc3ccccc3n2C)c1	-12.7
COc1ccc(/C=C/c2nc3cc(-c4nc5ccccc5[nH]4)ccc3s2)cc1	-11.9
Cc1nn(C)c(C)c1CCC(=O)N(C)C1CCCN(CCc2ccccc2)C1 (configuration not stated)	-5.3
N#Cc1cc2[nH]c3ccccc3c2n(-c2ccc([N+](=O)[O-])cc2)c1=N	-6.6
CCc1c(C)nc2c(-c3ccc(Cl)cc3)c(C)[nH]n2c1=O	1.1
NC(=O)c1c(NC(=O)CSCC(=O)O)sc2c1CCCC2	-3.2
CN1CCN(C(=O)NCC2CC(=O)N(Cc3ccccc3)C2)CC1 (configuration not stated)	-25.2
COc1ccc(CN2CC34C=CC(O3)C(C(=O)N3CCCC5CCCCC53)C4C2=O)c(OC)c1 (configuration not stated)	-2.1
Cc1c(CN(C)Cc2cn[nH]c2C(=O)O)cnn1C	-5.1
COC(=O)c1c(N2C(=O)C=CC2=O)sc2c1CCCC2	91.4*
CCC1(CC)N([O-])C(C)=C(c2ccccc2)[N+]1=O	78.7*
O=C(CCc1ncc(-c2ccc(F)cc2)o1)N1CCN(c2ccccc2)CC1	-1.6
Cc1c(Cc2ccc(Cl)cc2)c(=O)n2c([nH]c3ccccc32)c1C#N	-2.1
O=C1c2ccccc2C(=O)c2c1ccc(O)c2O	84.5*
COc1ccc(CCNC(=O)c2cc3ccccc3oc2=O)cc1OC	-2.9
CC(=NCCc1ccccc1)c1c(C(F)(F)F)[nH]n(-c2nc3ccccc3s2)c1=O	5.7
CCCCN1CCN(C(=O)Cc2ccccn2)CC1=O	-7.7
C/C(=C1\C(=O)N(c2nc3ccccc3s2)N=C1C(F)(F)F)N1CCN(c2ccccc2)CC1	65.8*
COc1ccc(NC(=O)NC2CN(C(=O)OC(C)(C)C)C2)cn1	-3.7
